Structures are written as SMILES. This is part of a sample that, as a whole, favours compounds with a hit. Of some 83,000 tested, about 20% had one in any assay.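 96-well plates, one dose, 48 hours. Percent growth reported; active if below 10.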 Unmarked numbers belong to inactive results. The source made the active and inactive calls.

These results are taken from PubChem BioAssay (NCI).

Test systems include DU-145 prostate; K-562 leukemia; MALME-3M melanoma; MDA-MB-231 breast; RXF 393 renal; SF-268 CNS; SF-295 CNS; SF-539 CNS; UACC-257 melanoma; M14 melanoma; HCT-15 colon; HT29 colon; SNB-75 CNS; SNB-19 CNS; U251 CNS; PC-3 prostate; SK-MEL-5 melanoma; UACC-62 melanoma; LOX IMVI melanoma; SK-MEL-28 melanoma.
Assay in all cases: NCI-60 one-dose screen, 48 h (100 = growth as untreated, 0 = no growth, -100 = all killed)
Common to all, as to conditions: 10 µM

Regarding `N#CCc1csc(Cc2ccccc2)n1`, the growth with DU-145 prostate was 108%; with K-562 leukemia, 103%; in the experiment with MALME-3M melanoma, 101%; with MDA-MB-231 breast it was 114%; in the experiment with RXF 393 renal, 119%; with SF-268 CNS, 100%. Besides, the growth in the experiment with SF-295 CNS was 106%; with SF-539 CNS it was 104%; in the experiment on UACC-257 melanoma, 94.5%; in the experiment with M14 melanoma it was 101%; in the experiment with HCT-15 colon, 109%; with HT29 colon, 98%. The growth was 101% in the experiment on SNB-75 CNS; 101% in the experiment on SNB-19 CNS; 103% in the experiment with U251 CNS; 109% in the experiment with PC-3 prostate; 102% in the experiment with SK-MEL-5 melanoma; 103% with UACC-62 melanoma. Further, the figures for the growth in the experiment with LOX IMVI melanoma and with SK-MEL-28 melanoma were 95.9% and 108%, respectively.
Turning to `O=C(CCCCC(=O)Oc1c(Cl)cc(Cl)cc1[N+](=O)[O-])Oc1c(Cl)cc(Cl)cc1[N+](=O)[O-]`, the growth in the experiment with DU-145 prostate is 106%; in the experiment on K-562 leukemia, 85.9%; with MALME-3M melanoma it was 98.8%; with MDA-MB-231 breast it was 106%; with RXF 393 renal, 120%; with SF-268 CNS it was 96.3%. Besides, the growth with SF-295 CNS is 97.2%; in the experiment with SF-539 CNS, 100%; in the experiment on UACC-257 melanoma it was 99.5%; in the experiment with M14 melanoma, 103%; with HCT-15 colon, 100%; in the experiment on HT29 colon it was 103%. Moreover, the growth in the experiment with SNB-75 CNS was 93.9%; in the experiment with SNB-19 CNS, 105%; in the experiment with U251 CNS, 98%; with PC-3 prostate, 104%; in the experiment with SK-MEL-5 melanoma, 102%; in the experiment on UACC-62 melanoma, 102%. Moreover, the values for the growth in the experiment on LOX IMVI melanoma and with SK-MEL-28 melanoma were 92% and 111%, respectively.
With `COc1cc(-c2nn(-c3cccc(NC(=O)NCCNC(=O)c4cccc(C(F)(F)F)c4)c3)cc2-c2ccncc2)ccc1Cl`, the growth with DU-145 prostate is 48.9%; in the experiment with K-562 leukemia, 8.57% (active); with MALME-3M melanoma it was 52.6%; in the experiment with MDA-MB-231 breast it was 41.4%; in the experiment with RXF 393 renal, 15.3%; in the experiment with SF-268 CNS, 41.8%. Also, the growth with SF-295 CNS is 6.79% (active); in the experiment on SF-539 CNS, 22.2%; in the experiment on UACC-257 melanoma, 51%; in the experiment with M14 melanoma it was 15.3%; in the experiment on HCT-15 colon, 53.2%; in the experiment with HT29 colon it was 21.1%. Moreover, the growth in the experiment on SNB-75 CNS is 16.5%; with SNB-19 CNS, 53.5%; in the experiment with U251 CNS, 28.4%; in the experiment with PC-3 prostate it was 17.6%; in the experiment on SK-MEL-5 melanoma it was 7.16% (active); in the experiment on UACC-62 melanoma it was 50.7%. In the experiment on SK-MEL-28 melanoma, the growth was 57.6%.
`CCN(CC)c1ccc(/C=C2\SC(=O)C(Nc3nnc(-c4cccnc4SCc4ccccc4)o3)C2=O)cc1` (stereo unspecified): the growth is 28.9% in the experiment on DU-145 prostate; 14.5% in the experiment with K-562 leukemia; 57.9% in the experiment with MALME-3M melanoma; 39.4% in the experiment with MDA-MB-231 breast; -13.2% (active) in the experiment on RXF 393 renal; 57.3% with SF-268 CNS. For the same compound, the growth is 12.2% in the experiment with SF-295 CNS; 13.8% in the experiment with SF-539 CNS; 56.9% in the experiment on UACC-257 melanoma; -11.6% (active) in the experiment on M14 melanoma; 15.2% with HCT-15 colon; 3.09% (active) in the experiment on HT29 colon. For the same compound, the growth with SNB-75 CNS was 44.1%; in the experiment on SNB-19 CNS, 63.5%; with U251 CNS, 3.89% (active); in the experiment on PC-3 prostate, 16.9%; in the experiment on SK-MEL-5 melanoma, 27.4%; with UACC-62 melanoma, 30.2%. Also, in the experiment with SK-MEL-28 melanoma, the growth is 50.8%.
For `OCC1OC(n2cnc3c(NCc4ccco4)ncnc32)C(O)C1O` (stereo unspecified), the growth was 4.25% (active) in the experiment on DU-145 prostate; 33% in the experiment with K-562 leukemia; 65.5% in the experiment on MALME-3M melanoma; -5.65% (active) in the experiment with MDA-MB-231 breast; -13.7% (active) in the experiment on RXF 393 renal; 44.6% with SF-268 CNS. Moreover, the growth was 26.5% in the experiment with SF-295 CNS; 21.7% in the experiment with SF-539 CNS; 86.4% in the experiment with UACC-257 melanoma; 31.2% in the experiment on M14 melanoma; 6.12% (active) in the experiment on HCT-15 colon; 23.3% in the experiment with HT29 colon. Besides, the growth in the experiment with SNB-75 CNS was 14.7%; in the experiment on SNB-19 CNS, 28.5%; in the experiment with U251 CNS, 43.7%; in the experiment with PC-3 prostate, 22%; in the experiment on SK-MEL-5 melanoma, 23.7%; with UACC-62 melanoma, 32.5%. In addition, the growth in the experiment on SK-MEL-28 melanoma was 68.1%.
On to `CCCCN(CCCC)C(=O)[C@H](CC)[C@@H]1CC[C@@H](C)[C@@H]([C@H](C)[C@@H](O)[C@@H](C)C(=O)[C@H](CC)C2O[C@]3(C=CC(=O)[C@]4(CC[C@@](C)([C@H]5CC[C@](O)(CC)[C@H](C)O5)O4)O3)[C@H](C)C[C@@H]2C)O1` (stereo partly specified), for which the growth was 84.9% with DU-145 prostate; 24.4% with K-562 leukemia; -5.97% (active) in the experiment with MALME-3M melanoma; 46.8% in the experiment on MDA-MB-231 breast; 47% in the experiment with RXF 393 renal; 68.6% with SF-268 CNS. Also, the growth was 2.72% (active) with SF-295 CNS; 59.6% in the experiment with SF-539 CNS; 21.3% with UACC-257 melanoma; 30% in the experiment on M14 melanoma; 54% in the experiment with HCT-15 colon; 20.9% in the experiment on HT29 colon. Besides, the growth in the experiment with SNB-75 CNS was 33.3%; in the experiment with SNB-19 CNS, 27%; in the experiment on U251 CNS, 32.7%; in the experiment with PC-3 prostate, 12.5%; with SK-MEL-5 melanoma, 18%; with UACC-62 melanoma it was 22.5%. In addition, the growth was 43.5% in the experiment with LOX IMVI melanoma and 23.8% with SK-MEL-28 melanoma.
Take `CC(C)C[C@H](NC(=O)Cn1cccc(CNC(=O)c2ccccc2)c1=O)B(O)O`: the growth in the experiment on DU-145 prostate is 43.1%; with K-562 leukemia, 11.6%; in the experiment with MALME-3M melanoma it was -35.3% (active); in the experiment on MDA-MB-231 breast, -2.81% (active); with RXF 393 renal it was -19% (active); in the experiment with SF-268 CNS, -19.5% (active). The growth with SF-295 CNS is 1.43% (active); with SF-539 CNS, -16.6% (active); in the experiment on UACC-257 melanoma, -9.26% (active); in the experiment with M14 melanoma it was 12.2%; in the experiment with HCT-15 colon, 64.7%; in the experiment on HT29 colon, -0.24% (active). Further, the growth in the experiment with SNB-75 CNS is -4.6% (active); in the experiment on SNB-19 CNS, 34.1%; in the experiment on U251 CNS, 17.2%; in the experiment on PC-3 prostate, 35.8%; in the experiment with SK-MEL-5 melanoma, -34.3% (active); in the experiment on UACC-62 melanoma, -17.1% (active). Besides, the figures for the growth in the experiment on LOX IMVI melanoma and in the experiment on SK-MEL-28 melanoma were -60.4% (active) and 19.4%, respectively.
With `CC(CN(C)C)Oc1ccccc1NC1=C(Cl)C(=O)C(Nc2ccccc2OC(C)CN(C)C)=C(Cl)C1=O` (stereo unspecified), the growth was -99.3% (active) with DU-145 prostate; -11.2% (active) in the experiment with K-562 leukemia; -76.6% (active) in the experiment with MALME-3M melanoma; -77.5% (active) in the experiment with MDA-MB-231 breast; -90.7% (active) with RXF 393 renal; -81.8% (active) with SF-268 CNS. For the same compound, the growth was 30.6% with SF-295 CNS; -98% (active) with SF-539 CNS; -91.8% (active) in the experiment with UACC-257 melanoma; -65% (active) with M14 melanoma; -79% (active) in the experiment with HCT-15 colon; -70.1% (active) in the experiment with HT29 colon. For the same compound, the growth was 35% in the experiment with SNB-75 CNS; 3.85% (active) with SNB-19 CNS; -84.2% (active) in the experiment on U251 CNS; 3.47% (active) in the experiment with PC-3 prostate; -95.8% (active) in the experiment on SK-MEL-5 melanoma; -84.5% (active) in the experiment with UACC-62 melanoma. In addition, in the experiment with SK-MEL-28 melanoma, the growth is -64.9% (active).
